A short description of assay [1]: Viability qHTS for spleen associated tyrosine kinase inhibitor (SYKi) naive MV4-11 cells (AID 1963823). Further: nearly all actives have a fitted effect of over 40% in size. The method in brief:
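Seeding of 500 SYKi-naive MV4-11 cells per well onto pre-dispensed compounds preceded a 72 hr incubation at 37 C. Luminescent CellTiter-Glo signal, read after 10 min at room temperature, reflected viable cells.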
In general terms: Quantitative high-throughput screening tests each substance at several concentrations.

A short description of assay [2]: Viability qHTS for spleen associated tyrosine kinase inhibitor (SYKi) drug resistant MV4-11 cells (AID 1963824). Further: nearly all actives have a fitted effect of over 35% in size. Put shortly: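 CellTiter-Glo luminescence, read 10 min after reagent addition, reports viability after a 72 hr compound exposure. Cells are an MV4-11 line made resistant to SYK inhibition, seeded at 500 per well onto compound-containing plates.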

From PubChem BioAssay (NCATS) come the findings set out here.

Results filed as inconclusive are left out. Unmarked numbers belong to inactive results. Active and inactive are the calls of the source. The call rests on the fitted dose curve; in most records, active means well fitted cell-killing curve with a large enough effect; inconclusive means small, poorly fitted or top-dose-only effect, or effect the other way; inactive means no such curve, though single readings can be large or run the other way.
Potency means the concentration at half of the fitted maximal effect.

As to `COC1C(O)C(OC2CCC3(C=O)C(CCC4C3CCC3(C)C(C5=CC(=O)OC5)CCC43O)C2)OC(C)C1OC1OC(CO)C(O)C(O)C1O` (configuration not stated), the Potency in assay [1] is 153 nM (active); in assay [2], 172 nM (active).
The matching figures for `CC[C@@H](C)[C@H]1C(=O)O[C@H](C(C)C)C(=O)N(C)[C@@H]([C@@H](C)CC)C(=O)O[C@H](C(C)C)C(=O)N(C)[C@@H]([C@H](C)CC)C(=O)O[C@H](C(C)C)C(=O)N1C`: 1220 nM (active) and 1720 nM (active).
The matching figures for `C=C(CO)C(=O)O[C@H]1C/C(C)=C/CC/C(CO)=C/[C@H]2OC(=O)C(=C)[C@H]12`: “inactive” and “inactive”.
On to `CC[C@H](C)[C@@H]([C@@H](CC(=O)N1CCC[C@H]1[C@H](OC)[C@@H](C)C(=O)N[C@@H](Cc1ccccc1)c1nccs1)OC)N(C)C(=O)[C@@H](NC(=O)C(C)(C)N)C(C)C`, for which the Potency result in assay [1] and in assay [2] was “inactive” throughout.
In the case of `C1=C2CCCN[C@H]2[C@@H]2C[C@H]1[C@H]1CCCCN1C2`, the Potency entry in assay [1] and in assay [2] was “inactive” throughout.
Turning to `COC1C=CC23c4cc5c(cc4COC2(O)CN(C)C3C1)OCO5` (configuration not stated), the Potency entry in assay [1] and in assay [2] was “inactive” each time.
As for `C=C1C[C@]2(O)[C@@]3(C)CCC(=O)C(C)(C)C3=C(O)C(=O)[C@@]2(C)[C@@H]2C(=O)O[C@@](C)(C(=O)OC)C(=O)[C@@]12C`, the Potency result in assay [1] and in assay [2] was “inactive” in each case.
On to `CN1CCCC1CCOC(c1cc2nccc(C(=O)O)c2[nH]1)c1ccccc1Cl` (configuration not stated), for which the Potency entry in assay [1] and in assay [2] was “inactive” throughout.
On to `CN[C@H]1[C@H](O)[C@H](O[C@@H]2[C@@H](O)[C@H](O[C@H]3O[C@H]([C@H](C)O)[C@@H](O)[C@H](O)[C@H]3N)[C@@H](N)C[C@H]2N)OC[C@@]1(C)O`, for which the Potency entry in assay [1] and in assay [2] was “inactive” each time.
As for `Oc1ccc2c3c1O[C@H]1[C@H](N(CCCl)CCCl)CC[C@@]4(O)[C@@H](C2)N(CC2CC2)CC[C@]314`, the viability (% of control) in assay [1] is 89.3% [at 9.25 µM]. For the same compound, the viability, % of control in assay [2] was 83.4% [at 9.25 µM].
Take `NNc1ccccc1`: the Potency entry in assay [1] and in assay [2] was “inactive” each time.
For the compound `C=C1C(=O)CC2OC2(C)CC2OC(=O)C(=C)C2C(O)C1OC(=O)/C(C)=C\C` (configuration not stated), the Potency is 508 nM (active) in assay [1] and 570 nM (active) in assay [2].
The matching figures for `O=C1C[C@@H]2OCC=C3CN4CC[C@]56c7ccccc7N1[C@H]5[C@H]2[C@H]3C[C@H]46`: “inactive” and “inactive”.
The matching figures for `COC1=CC(=O)O[C@@H](/C=C/c2ccccc2)C1`: “inactive” and “inactive”.
The matching figures for `O=C1Nc2ccc3ncsc3c2/C1=C/c1cnc[nH]1`: 82 nM (active) and 164 nM (active).
On to `Cc1ccccc1C1=CCN(C)CC1`, for which the Potency result in assay [1] and in assay [2] was “inactive” throughout.
As to `CC[C@H]1/C=C\C=C/C[C@@H](C)[C@H](O)[C@@](C)(O)C(=O)[C@@H](C)[C@H](O)[C@@H](C)C(=O)[C@@H](C)[C@H](O)[C@@H](C)/C=C\C(=O)O[C@@H]2[C@H](C)[C@H](CC1)O[C@]1(CC[C@H](C)[C@H](C[C@@H](C)O)O1)[C@H]2C`, the Potency in assay [1] was 9.2 nM (active); in assay [2], 6.5 nM (active).
The matching figures for `COCC1OC(=O)c2coc3c2C1(C)C1=C(C3=O)C2CCC(=O)C2(C)CC1O` (configuration not stated): “inactive” and “inactive”.
For `CCN1C[C@]2(COC(=O)c3ccccc3N3C(=O)C[C@H](C)C3=O)CC[C@H](OC)[C@@]34[C@@H]5C[C@H]6[C@H](OC)[C@@H]5[C@](O)(C[C@@H]6OC)[C@](O)([C@@H](OC)[C@H]23)[C@@H]14`, the Potency entry in assay [1] and in assay [2] was “inactive” each time.
Consider `CN1CCCCC1Cn1cc(C(=O)c2cc([N+](=O)[O-])ccc2I)c2ccccc21` (configuration not stated), for which the values for the Potency in assay [1] and in assay [2] were 14600 nM (active) and 10300 nM (active), respectively.
Turning to `N#Cc1ccccc1-c1cc(-c2ccccn2)cn(-c2ccccc2)c1=O`, the Potency entry in assay [1] and in assay [2] was “inactive” each time.
On to `Clc1ccc(N2C[C@H]3CC[C@@H](C2)N3)nn1`, for which the Potency entry in assay [1] and in assay [2] was “inactive” throughout.
As to `O=C(OC[C@H]1O[C@@H](Oc2ccc(O)cc2CO)[C@H](O)[C@@H](O)[C@@H]1O)c1ccccc1`, the Potency result in assay [1] and in assay [2] was “inactive” in each case.
`CC(=O)OC[C@]12[C@H](OC(C)=O)C(=O)[C@@H]3[C@@H](O)[C@@]14O[C@@]3(C)COC(=O)c1cccnc1[C@@H](C)[C@H](C)C(=O)O[C@@H]([C@H](OC(C)=O)[C@@H]2OC(C)=O)[C@]4(C)O`: the Potency in assay [1] and in assay [2] was 5440 nM (active) throughout.
`COC[C@]12CN(C)C3C4[C@H](OC)[C@H]1C3(C(OC)C[C@H]2O)[C@H]1C[C@@]2(O)[C@H](OC(=O)c3ccccc3)[C@@H]1[C@]4(O)[C@@H](O)[C@@H]2OC` (some centres not stated): the Potency entry in assay [1] and in assay [2] was “inactive” in each case.
With `COC1CC(OC2CCC3(C)C(=CCC4C3CCC3(C)C(C(C)OC5OC(COC6OC(CO)C(O)C(O)C6O)C(O)C(O)C5O)CCC43O)C2)OC(C)C1OC1OC(C)C(O)C(OC)C1O` (configuration not stated), the viability (% of control) in assay [1] was 91.8% [at 9.25 µM]. In addition, in assay [2], the viability, % of control was 87.9% [at 9.25 µM].
